According to PubChem BioAssay (NCATS):
Inconclusive results are not listed. Where a call stands in place of a potency, no number is given. Calls of active or inactive are those of the source. Calls follow the shape of the dose curve; as a rule, active = well fitted cell-killing curve with a large enough effect; inconclusive = small, poorly fitted or top-dose-only effect, or effect the other way; inactive = no such curve, though single readings can be large or run the other way.

test: Quantitative High-Throughput drug screen in 47 multiple myeloma cell lines against the NCATS MIPE library collection: KMS28BM_JCRB cell viability assay (AID 1919874); conditions: CellTiter-Glo ATP, 48 h; series mostly up to 45.8 µM; also: nearly all actives have a fitted effect of over 35% in size
Procedure, shortened: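 ATP-based luminescence (CellTiter-Glo, 5 min RT incubation) quantified surviving cells following two days' treatment with MIPE 4.0 agents at 37 °C, 5% CO2.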
Potency is read from the fitted curve at half-maximal effect.

Structure (SMILES)	Potency
COc1ccc([C@@H]2CC(=O)c3c(O)cc(O[C@@H]4O[C@H](CO[C@@H]5O[C@@H](C)[C@H](O)[C@@H](O)[C@@H]5O)[C@@H](O)[C@H](O)[C@@H]4O)cc3O2)cc1O	inactive
NC(=O)c1ccc(-c2nc(-c3ccc4c(c3)OCCO4)c(-c3ccccn3)[nH]2)cc1	inactive
CCOc1cc(C(=O)Nc2ccc(Cl)c(-c3nc4ccccc4[nH]3)c2)cc(OCC)c1OCC	inactive
CC(C[N+](C)(C)C)OC(N)=O (configuration not stated)	inactive
NCCCC(N)(C(=O)O)C(F)F (configuration not stated)	inactive
c1ccc(-c2nn3c(c2-c2ccnc4cc(OCCN5CCOCC5)ccc24)CCC3)nc1	inactive
O=C(O)COCCN1CCN(C(c2ccccc2)c2ccc(Cl)cc2)CC1 (configuration not stated)	inactive
CC[C@@H](C)[C@H](NC(=O)[C@H](CC1CCCCC1)NC(=O)c1ccno1)C(=O)N1CCC2(CCc3ccccc32)CC1	inactive
CCOC(=O)C1=C[C@]2(CC)CCCN3CCc4c(n1c1ccccc41)[C@@H]32	8.33 µM (active)
CCOc1ccc(Cc2cc([C@@H]3O[C@H](CO)[C@@H](O)[C@H](O)[C@@H]3O)ccc2Cl)cc1	inactive
CCc1cncnc1N1CCN(Cc2nc3ccc(C(F)(F)F)cc3[nH]2)CC1	23.5 µM (active)
Nc1ccc(S(=O)(=O)Nc2ccnn2-c2ccccc2)cc1	inactive
Cc1c(C)c2c(c(C)c1O)CCC(C)(COc1ccc(CC3SC(=O)NC3=O)cc1)O2 (configuration not stated)	inactive
CCn1cc(C(=O)O)c(=O)c2cc(F)c(N3CCNC(C)C3)c(F)c21 (configuration not stated)	inactive
COc1ccc(C2=N[C@H](c3ccc(Cl)cc3)[C@H](c3ccc(Cl)cc3)N2C(=O)N2CCNC(=O)C2)c(OC(C)C)c1	16.6 µM (active)
O=C(Nc1cccnc1)N1CCC(Cc2cccc(Oc3ccc(C(F)(F)F)cn3)c2)CC1	8.33 µM (active)
CN1CCN(CCCN2c3ccccc3Sc3ccc(C(F)(F)F)cc32)CC1	inactive
